Holding throughout (assay): NCI-60 one-dose screen, 48 h (100 = growth as untreated, 0 = no growth, -100 = all killed)
Conditions in all cases: 10 µM unless noted

Assay [1] deals with NCI-H23 lung.
In assay [2] the test system is NCI-H226 lung.
Assay [3] deals with NCI-H322M lung.
In assay [4] the test system is NCI-H460 lung.
Assay [5] has as its system HOP-92 NSCLC.
In assay [6] the test system is NCI-H522 lung.
Assay [7] has as its system A549/ATCC NSCLC.
Assay [8] relates to 786-0 renal.
The subject of assay [9] is COLO 205 colon.
For assay [10], the system named is HOP-62 NSCLC.

The record followed here is PubChem BioAssay (NCI).

This is part of a sample that, as a whole, favours compounds with a hit. Of some 83,000 tested, about 20% had one in any assay.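 In brief: 96-well plates, 48 h treatment, single concentration, percent growth endpoint.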 Values without a mark were called inactive. Calls of active or inactive are those of the source. How the source made its calls: active means growth percent below 10; inactive means the rest.

For `CSc1nc2c(c(=O)[nH]1)C1(C(=O)Nc3ccccc31)c1c(nc(SC)[nH]c1=O)N2`, the growth was 105% in assay [1]; 94.9% in [2]; 92.5% in assay [3]; 103% in [4]; 98.8% in assay [5]; 123% in assay [6]. The growth in assay [7] was 100%; in [8], 103%; in [9] it was 109%.

As for `O=C1c2cc3c(cc2-c2c1c1ccc(Cl)cc1c(=O)n2CCCN1CCOCC1)OCO3`, the growth in assay [1] is 47.9%; in assay [2], 24.9%; in [3], 89.6%; in assay [4], 18.1%; in [5], 80.4%; in assay [6], 53.5%. The results for the growth in assay [7], in assay [8] and in assay [9] were 48.7%, 34.2% and 54.8%, respectively.

Take `CC1=C[C@H]2c3c(c(O)c(O)c4oc5c(C)cccc5c(=O)c34)[C@H](c3cc(O)c(O)c4oc5c(C)cccc5c(=O)c34)[C@H]2C(C)(C)C1`: the growth in assay [1] is -15.2% (active); in assay [2], 0.242% (active); in assay [3] it was 21.5%; in assay [10], 9.87% (active); in assay [4], -44.3% (active); in assay [5], 20.9%. Further, the growth in assay [8] is -3.44% (active); in assay [9] it was 16.3%.

In the case of `Cc1nn(-c2cc(=O)[nH]c3ccccc23)c(N)c1C#N`, the growth was 106% in assay [1]; 91.4% in assay [2]; 97% in assay [3]; 104% in assay [4]; 106% in [5]; 95.6% in [6]. The growth was 107% in assay [7], 105% in [8] and 123% in assay [9].

For the molecule `COc1ccc(-c2nn(-c3ccc(Cl)cc3)cc2-c2nc3ccccc3[nH]2)cc1`, the growth in assay [1] is 89.1%; in [2], 91.4%; in assay [3], 102%; in assay [4], 88.1%; in assay [5], 97%; in assay [6], 67.7%. The figures for the growth in assay [7], in [8] and in assay [9] were 95.4%, 103% and 101%, respectively.

Take `Cc1ccc(NC(=O)C2CCC(CN3CCN(C)CC3)CC2)cc1Nc1nccc(-c2cccnc2)n1` (stereo not drawn): the growth was 96.1% in assay [1]; 99.8% in assay [2]; 95.9% in [3]; 101% in assay [4]; 85.5% in assay [5]; 129% in assay [6]. Besides, the growth in [7] is 114%; in assay [8], 98.7%; in assay [9] it was 94.4%.

In the case of `O=C1c2cccc3cccc(c23)C(=O)N1CCCCCN1CCN(CCCCCOc2ccc(-c3nc4ccc(N5CCOCC5)cc4[nH]3)cc2)CC1`, the growth in assay [1] is 98.9%; in assay [2], 78.9%; in assay [3], 103%; in [4], 27.5%; in assay [5], 49.2%; in assay [6], 73.7%. For the same molecule, the growth in assay [7] was 21.3%; in [8], 109%; in assay [9] it was 96.5%.

For the molecule `OCCNc1nccc(N2CCN(c3ccnc4cc(Cl)ccc34)CC2)n1`, the growth was 80.5% in assay [1]; 92.2% in assay [2]; 84.2% in assay [3]; 96.8% in assay [4]; 88.7% in assay [5]; 65.2% in assay [6]. Also, the growth was 80.6% in assay [7], 92.8% in assay [8] and 65.6% in [9].

As to `CN(Cc1cc(Cl)cc(Cl)c1O)Cc1cc(Cl)cc(Cl)c1O`, the growth was 76.9% in assay [1]; 71.5% in assay [2]; 54.9% in assay [3]; 45.6% in [4]; 92.5% in [5]; 72.2% in [6]. For the same molecule, the growth in [7] was 61.2%; in assay [8], 94.7%; in [9] it was 99.5%.

Turning to `Fc1ccc2[nH]cc(SSc3c[nH]c4ccc(F)cc34)c2c1`, the growth is 45.9% in assay [1]; 52% in assay [2]; 89.7% in [3]; 30.5% in assay [4]; -27.9% (active) in assay [5]; 0.948% (active) in [6]. The growth in [7] is 19.3%; in assay [8], 60.8%; in assay [9] it was 40.9%.

For `CSc1nc(NCc2ccccc2)c(C#N)c(-c2cccc([N+](=O)[O-])c2)n1`, the growth is 93.7% in assay [1]; 94.5% in [2]; 95.7% in assay [3]; 97% in assay [4]; 77.7% in assay [5]; 85.4% in [6]. Moreover, the growth in assay [7] is 88.4%; in assay [8] it was 96.6%; in assay [9] it was 110%.

On to `CC(=O)c1cc(C(=O)c2ccc3c(c2)Sc2ccccc2N3)n2ccccc12`, for which the growth in assay [1] was 24.1%; in [2], 32.5%; in assay [3], 24.5%; in assay [4], 2.97% (active); in assay [5] it was 46.1%; in [6] it was -28.9% (active). Further, the growth was 10.8% in assay [7], 22.5% in assay [8] and -55.4% (active) in assay [9].

With `CCCc1cc(=O)n2c(C(=O)Nc3cccc(C(=O)OCC)c3)c(C(=O)Nc3ccc(F)cc3)sc2n1`, the growth is 79.8% [30 µM] in assay [1]; 89% [30 µM] in assay [2]; 97.3% [30 µM] in [3]; 23% [30 µM] in [4]; -31.5% [30 µM] (active) in [5]; 65% [30 µM] in assay [6]. The growth in assay [7] was 3.58% [30 µM] (active); in assay [8], 15.1% [30 µM]; in [9] it was 72.9% [30 µM].

Take `COc1ccc(-c2cc(C(=O)N=Nc3c(O)[nH]c4ccc(Br)cc34)no2)cc1`: the growth is 87% in assay [1]; 86.3% in assay [2]; 99% in [3]; 90.5% in assay [10]; 101% in [4]; 96.7% in assay [5]. Further, the growth in [8] was 105%; in assay [9] it was 114%.

With `CCN(CC)c1ccc2c(c1)Oc1nc(N)c(C#N)c(N)c1C2Sc1ccc(SC)cc1` (stereo not drawn), the growth is -22.7% (active) in assay [1]; -46.9% (active) in [2]; -15.1% (active) in assay [3]; -15.3% (active) in assay [4]; -12.5% (active) in assay [5]; -50.8% (active) in [6]. The growth in assay [7] is -2.37% (active); in [8], -39.1% (active); in assay [9], -73.6% (active).
